From PubChem BioAssay (EPA / NIEHS)
The source made the active and inactive calls. The calls were made as follows: active = hit-call score of the fitted dose curve at least 0.9, where 1 is the maximum; inactive = score below 0.9.

What was measured:
Conditions in all cases: mRNA level, 48 h; actives raise or lower the signal
[1] = read-out: catalase (CAT), CAT (gene 847); assay: LTEA_HepaRG_CAT: Life Technologies and Expression Analysis (LTEA) Assay for catalase (CAT) using HepaRG (AID 2283452)
Procedure, shortened: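 HepaRG cells in serum-free induction medium, 0.5% DMSO vehicle, exposed 48 h in duplicate over 8 half-log concentrations from 100 uM. CAT mRNA measured by qRT-PCR, normalized to ACTB, GAPDH, POLR2A; bidirectional fit versus DMSO.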

[2] = read-out: flavin-containing dimethylaniline monooxygenases 3 (FMO3), FMO3 (gene 2328); assay: LTEA_HepaRG_FMO3: Life Technologies and Expression Analysis (LTEA) Assay for flavin-containing dimethylaniline monooxygenases 3 (FMO3) using HepaRG (AID 2283453);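 as to AC50: differentiated human HepaRG liver cells in serum-free induction medium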
Procedure, shortened: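 FMO3 transcript quantified by TaqMan qRT-PCR against three housekeeping genes after 48 h chemical exposure of HepaRG cells. Eight-point half-log series, top 100 uM, 0.5% DMSO vehicle; phenobarbital 1mM induction control; up- or down-regulation fitted.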

[3] = read-out: Cytochrome P450 (CYP1A1), CYP1A1 (gene 1543); assay: LTEA_HepaRG_CYP1A1: Life Technologies and Expression Analysis (LTEA) Assay for Cytochrome P450 (CYP1A1) using HepaRG (AID 2283454)
Procedure, shortened: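 Using HepaRG cultures with 0.5% DMSO as vehicle, eight-concentration exposures (max 100 uM) lasted 48 h. Transcript levels were measured by TaqMan qRT-PCR and normalized to ACTB, GAPDH and POLR2A.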

[4] = read-out: CFLAR gene, CFLAR (gene 8837); assay: LTEA_HepaRG_CFLAR: Life Technologies and Expression Analysis (LTEA) Assay for CFLAR gene using HepaRG (AID 2283455)
Procedure, shortened: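 qRT-PCR read-out (Fluidigm/TaqMan) of CFLAR mRNA, normalized to three housekeeping genes, in differentiated human HepaRG cells after 48 h chemical exposure; 8-point half-log series from 100 uM in 0.5% DMSO; bidirectional curve fitting versus DMSO.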

[5] = read-out: Forkhead box O1 (FOXO1), FOXO1 (gene 2308); assay: LTEA_HepaRG_FOXO1: Life Technologies and Expression Analysis (LTEA) Assay for Forkhead box O1 (FOXO1) using HepaRG (AID 2283456)
Procedure, shortened: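 HepaRG, 48 h exposure, 8-pt half-log series from 100 uM in 0.5% DMSO, duplicates; Fluidigm qRT-PCR mRNA, housekeeping-normalised; bidirectional fit vs DMSO baseline.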

[6] = read-out: growth arrest and DNA damage 45 (GADD45A), GADD45A (gene 1647); assay: LTEA_HepaRG_GADD45A: Life Technologies and Expression Analysis (LTEA) Assay for growth arrest and DNA damage 45 (GADD45A) using HepaRG (AID 2283458)
Procedure, shortened: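 GADD45A expression was measured by TaqMan qRT-PCR against three housekeeping genes (ACTB, GAPDH, POLR2A) after 48 h treatment of HepaRG cells. Eight-point half-log series up to 100 uM in 0.5% DMSO, run in duplicate.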

[7] = read-out: Forkhead box O3 (FOXO3), FOXO3 (gene 2309); assay: LTEA_HepaRG_FOXO3: Life Technologies and Expression Analysis (LTEA) Assay for Forkhead box O3 (FOXO3) using HepaRG (AID 2283459)
Procedure, shortened: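 qRT-PCR readout of FOXO3 transcript, normalized to three housekeeping genes (ACTB, GAPDH, POLR2A); gain or loss fitted against 0.5% DMSO vehicle. HepaRG cells, 48 h chemical exposure, 8-point half-log series, top 100 uM.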

[8] = read-out: ABC Transporter (ABCB1), ABCB1 (gene 5243); assay: LTEA_HepaRG_ABCB1: Life Technologies and Expression Analysis (LTEA) Assay for ABC Transporter (ABCB1) using HepaRG (AID 2283460)
Procedure, shortened: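 HepaRG, 48 h exposure, 8-pt half-log series from 100 uM, 0.5% DMSO vehicle, duplicates. Readout: ABCB1 transcript by Fluidigm TaqMan qRT-PCR, housekeeping-normalized; bidirectional curve fit vs DMSO baseline.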

[9] = read-out: ABC Transporter (ABCC3), ABCC3 (gene 8714); assay: LTEA_HepaRG_ABCC3: Life Technologies and Expression Analysis (LTEA) Assay for ABC Transporter (ABCC3) using HepaRG (AID 2283462)
Procedure, shortened: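 Transcriptional change of ABCC3 in HepaRG after 48 h treatment, determined by qRT-PCR normalized to endogenous controls. Concentrations spanned eight half-log steps to 100 uM in 0.5% DMSO.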

[10] = read-out: ABC Transporter (ABCB11), ABCB11 (gene 8647); assay: LTEA_HepaRG_ABCB11: Life Technologies and Expression Analysis (LTEA) Assay for ABC Transporter (ABCB11) using HepaRG (AID 2283463)
Procedure, shortened: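 HepaRG, 48 h exposure, 8-pt half-log CRC top 100 uM, 0.5% DMSO vehicle, duplicates. Readout: TaqMan qRT-PCR of ABCB11 mRNA, housekeeping-normalized (ACTB/GAPDH/POLR2A). Bidirectional fit vs DMSO baseline.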

[11] = read-out: ABC Transporter (ABCC2), ABCC2 (gene 1244); assay: LTEA_HepaRG_ABCC2: Life Technologies and Expression Analysis (LTEA) Assay for ABC Transporter (ABCC2) using HepaRG (AID 2283464)
Procedure, shortened: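 After plating and 48 h culture, HepaRG medium is replaced with serum-free induction medium and chemicals are added (8 concentrations, max 100 uM, 0.5% DMSO) for 48 h. Total RNA then undergoes qRT-PCR for ABCC2 with housekeeping normalization.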

[12] = read-out: Broad substrate specificity ATP-binding cassette transporter ABCG2 (Homo sapiens) (UniProt Q9UNQ0); assay: LTEA_HepaRG_ABCG2: Life Technologies and Expression Analysis (LTEA) Assay for ABC Transporter (ABCG2) using HepaRG (AID 2283465)
Procedure, shortened: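 HepaRG, 48 h exposure, 8-pt half-log series from 100 uM, 0.5% DMSO vehicle, duplicates. Readout: ABCG2 transcript by qRT-PCR (Fluidigm array), housekeeping-normalized; bidirectional curve fit relative to DMSO baseline.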

[13] = read-out: ATP-citrate lyase (ACLY), ACLY (gene 47); assay: LTEA_HepaRG_ACLY: Life Technologies and Expression Analysis (LTEA) Assay for ATP-citrate lyase (ACLY) using HepaRG (AID 2283466)
Procedure, shortened: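 qRT-PCR readout of ACLY transcript after 48 h chemical treatment of HepaRG cells; expression normalized to three housekeeping genes. Eight-point half-log series, highest 100 uM, 0.5% DMSO vehicle. Gain or loss fitted against DMSO baseline.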

[14] = read-out: Peroxisomal acyl-coenzyme A oxidase 1 (ACOX1) gene, ACOX1 (gene 51); assay: LTEA_HepaRG_ACOX1: Life Technologies and Expression Analysis (LTEA) Assay for Peroxisomal acyl-coenzyme A oxidase 1 (ACOX1) gene using HepaRG (AID 2283467)
Procedure, shortened: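 HepaRG, 48 h chemical exposure, 8-pt half-log series from 100 uM top, 0.5% DMSO vehicle, duplicates. Readout: ACOX1 mRNA by Fluidigm qRT-PCR, housekeeping-normalized; bidirectional fit vs DMSO baseline.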

[15] = read-out: Alkaline Phosphatase, Placental (ALPP) gene, ALPP (gene 250); assay: LTEA_HepaRG_ALPP: Life Technologies and Expression Analysis (LTEA) Assay for Alkaline Phosphatase, Placental (ALPP) gene using HepaRG (AID 2283468);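 as to AC50: differentiated human HepaRG liver cells in serum-free induction medium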
Procedure, shortened: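 Using human liver HepaRG cells, chemicals are tested in duplicate over 48 h at half-log concentrations topping at 100 uM; phenobarbital 1 mM serves as induction control. ALPP mRNA change by qRT-PCR, bidirectional fit against vehicle.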

[16] = read-out: Bcl-2 (BAD) gene, BAD (gene 572); assay: LTEA_HepaRG_BAD: Life Technologies and Expression Analysis (LTEA) Assay for Bcl-2 (BAD) gene using HepaRG (AID 2283469)
Procedure, shortened: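 HepaRG, 48 h exposure, 8-pt half-log curve from 100 uM in 0.5% DMSO, duplicates. Readout: TaqMan qRT-PCR for BAD mRNA, housekeeping-normalised (ACTB/GAPDH/POLR2A); gain or loss fitted against DMSO baseline.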

[17] = read-out: Bcl-2 (BAX) gene, BAX (gene 581); assay: LTEA_HepaRG_BAX: Life Technologies and Expression Analysis (LTEA) Assay for Bcl-2 (BAX) gene using HepaRG (AID 2283470)
Procedure, shortened: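 Gene expression measured by Fluidigm qRT-PCR with three housekeeping genes for normalisation. HepaRG cells, plated 48 h beforehand, treated 48 h at up to 100 uM (8-point, half-log) in 0.5% DMSO. Bidirectional fitting versus DMSO.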

[18] = read-out: adenosine kinase (ADK) gene, ADK (gene 132); assay: LTEA_HepaRG_ADK: Life Technologies and Expression Analysis (LTEA) Assay for adenosine kinase (ADK) gene using HepaRG (AID 2283471)
Procedure, shortened: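 ADK expression quantified by qRT-PCR, normalised to three housekeeping genes, after 48 h exposure of HepaRG cells to eight concentrations (top 100 uM, half-log steps, duplicate, 0.5% DMSO). Up- or down-regulation fitted relative to vehicle.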

[19] = read-out: growth arrest and DNA damage 45 (GADD45B), GADD45B (gene 4616); assay: LTEA_HepaRG_GADD45B: Life Technologies and Expression Analysis (LTEA) Assay for growth arrest and DNA damage 45 (GADD45B) using HepaRG (AID 2283461)
Procedure, shortened: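 Human HepaRG monolayers receive chemicals for 48 h at eight half-log concentrations, highest 100 uM, in 0.5% DMSO. Expression is measured by TaqMan qRT-PCR and normalized to ACTB, GAPDH and POLR2A.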

Measured: AC50

Broad substrate specificity ATP-binding cassette transporter ABCG2 (Homo sapiens), sequence (Q9UNQ0 whole entry, looked up): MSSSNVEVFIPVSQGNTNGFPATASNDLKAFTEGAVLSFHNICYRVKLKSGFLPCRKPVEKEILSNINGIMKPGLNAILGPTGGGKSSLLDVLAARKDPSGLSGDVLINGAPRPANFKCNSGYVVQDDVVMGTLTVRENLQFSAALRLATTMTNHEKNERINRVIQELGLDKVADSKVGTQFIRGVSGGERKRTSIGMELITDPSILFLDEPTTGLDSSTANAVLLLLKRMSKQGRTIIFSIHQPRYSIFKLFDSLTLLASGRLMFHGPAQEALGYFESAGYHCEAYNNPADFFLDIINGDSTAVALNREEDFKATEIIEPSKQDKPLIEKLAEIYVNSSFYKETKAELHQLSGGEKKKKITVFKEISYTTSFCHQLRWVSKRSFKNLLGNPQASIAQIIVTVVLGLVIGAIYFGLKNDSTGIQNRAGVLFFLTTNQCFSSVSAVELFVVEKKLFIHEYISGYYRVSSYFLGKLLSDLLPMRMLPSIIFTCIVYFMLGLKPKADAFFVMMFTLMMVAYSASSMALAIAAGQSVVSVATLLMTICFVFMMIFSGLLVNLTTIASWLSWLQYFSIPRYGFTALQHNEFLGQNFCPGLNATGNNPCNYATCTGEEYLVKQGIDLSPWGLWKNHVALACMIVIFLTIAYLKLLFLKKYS

CCCCCCCCOc1ccc(C(=O)c2ccccc2)c(O)c1
active: [3] 50 µM
not listed: [19]
inactive: all other assays above

c1ccc2n[nH]nc2c1
not listed: [19]
inactive: all other assays above

CN(C)c1ccc(C(=C2C=CC(=[N+](C)C)C=C2)c2ccc(N(C)C)cc2)cc1
inactive: [12] | [17]
active: [1] 3.73 µM | [2] 4.03 µM | [3] 7.18 µM | [4] 29.6 µM | [5] 10.1 µM | [6] 50 µM | [7] 17.4 µM | [8] 12.9 µM | [19] 3.56 µM | [9] 85.8 µM | [10] 3.65 µM | [11] 18.8 µM | [13] 12.5 µM | [14] 12.9 µM | [15] 3.9 µM | [18] 20.7 µM

C[C@]12CC[C@@H]3c4ccc(O)cc4CC[C@H]3[C@@H]1CCC2=O
active: [2] 50 µM | [8] 14.4 µM | [12] 16.7 µM
not listed: [3] | [19]
inactive: all other assays above

O=CCCCC=O
not listed: [19]
inactive: all other assays above

CC[C@H](NC(=O)c1cc(F)ccc1NS(=O)(=O)c1cccc2cccnc12)c1ccccc1
active: [1] 59.2 µM | [2] 34 µM | [3] 47.1 µM | [8] 1.34 µM | [10] 47.8 µM | [11] 11.7 µM | [14] 71.3 µM | [17] 9.47 µM
not listed: [19]
inactive: all other assays above

CCCC(=O)OCCC(C)C
active: [3] 68.2 µM
not listed: [19]
inactive: all other assays above
